NPC1 prom act: activators of NPC1 promoter; Huh7 NPC1 promoter luciferase reporter, 24 h; Potency, µM (top dose mostly 9.22 µM), for the others: at the top dose activation, usual class: activators; 320,000 compounds, 2.4% hits; further: % of control where 0% means no effect; nearly all actives have a fitted effect of over 60% in size
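Compounds in DMSO were transferred onto Huh7 NPC1-luciferase reporter cells pre-incubated 2 h; after 24 h at 37 °C, Amplite reagent was dispensed and luminescence recorded 10 min later.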
ELG1 genotoxic: inducers of genotoxicity in HEK293T ELG1-luciferase cells | HEK293T ELG1-luciferase reporter, luminescence, 16 h | Potency, µM (highest dose often 46 µM), inactives show top-dose activity change, positive = activation, usual class: activators | 330,000 compounds, 1.3% hits; further: % of control where 0% means no effect; nearly all actives have a fitted effect of over 60% in size
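16 hr compound incubation (37 °C, 5% CO2) of HEK293T cells carrying luciferase-tagged ELG1; luciferase then measured by ONE-Glo luminescence after 30 min at RT.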
Rab9 promoter act: Rab9 promoter activation. Huh7 Rab9 promoter-luciferase reporter, luminescence, 24 h. Potency, µM (doses to about 9.22 µM), inactives show at the highest dose activation, negative = inhibition, usual class: activators. 320,000 compounds, 2.8% hits; further: % of control where 0% means no effect; nearly all actives have a fitted effect of over 60% in size
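Rab9 promoter-driven luciferase in stably transfected Huh7 cells; 1500 cells/well rested 2 h, exposed to compound in DMSO for 24 h at 37 °C, 5% CO2. Luminescence read 10 min after adding luciferase reagent at ambient temperature.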
SMN2 splice up: increases expression of the SMN2 splice variant; 210,000 compounds, 2.8% hits; Potency, µM (titrated, usually from 46.1 µM), inactives show top-dose activity change, positive = activation, most hits filed as activators; HEK293 SMN2-luciferase splicing reporter, luminescence, 30-36 h; further: % of control where 0% means no effect; nearly all actives have a fitted effect of over 55% in size
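HEK293 cells carry an SMN2 minigene-luciferase reporter in which exon 7 inclusion puts luciferase in frame. Cells were seeded at 2000 cells/well, attached for 10-12 hours, then exposed to compounds for 30-36 hours at 37C before ONE-Glo luminescence.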
FLuc counter: inhibits or activates purified firefly luciferase, miR-21 counter-screen | purified FLuc, Km substrates, luminescence inhibition | Potency, µM (titrated, usually from 57.5 µM), for the others: at the highest dose activity change, negative = inhibition, most hits filed as inhibitors | AID 588342 | P08659 | 360,000 compounds, 6.9% hits;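 further: plate controls were vehicle for no effect and reference inhibitor for full effect; nearly all actives have a fitted effect of over 55% in size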
Target sequence (P08659 whole entry, looked up): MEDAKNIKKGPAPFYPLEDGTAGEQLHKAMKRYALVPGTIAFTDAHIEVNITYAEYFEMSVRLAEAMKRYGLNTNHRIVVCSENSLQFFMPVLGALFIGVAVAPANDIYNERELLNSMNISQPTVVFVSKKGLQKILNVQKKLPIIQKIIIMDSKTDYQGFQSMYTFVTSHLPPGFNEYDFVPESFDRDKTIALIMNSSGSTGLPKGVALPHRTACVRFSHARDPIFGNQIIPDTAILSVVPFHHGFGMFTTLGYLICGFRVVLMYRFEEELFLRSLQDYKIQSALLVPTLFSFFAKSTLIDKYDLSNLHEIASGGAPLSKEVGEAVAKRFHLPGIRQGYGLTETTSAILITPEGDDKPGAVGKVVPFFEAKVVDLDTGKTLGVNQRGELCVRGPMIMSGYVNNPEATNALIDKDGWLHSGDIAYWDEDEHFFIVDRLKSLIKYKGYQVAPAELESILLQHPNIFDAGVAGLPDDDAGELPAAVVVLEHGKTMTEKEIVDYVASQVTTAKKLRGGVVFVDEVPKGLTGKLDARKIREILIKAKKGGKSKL
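Biochemical qHTS of compounds, final roughly 60 µM downward over six points, against 10 nM purified firefly luciferase using Km concentrations of substrates (10 uM D-luciferin, 10 uM ATP) in Tris acetate pH 7.5 buffer; luminescence output.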
* marks the source's active call; other numbers are inactive results; ? = inconclusive; . = not tested or not shown; ! = a repeat was not active; [ ] = dose if it differs, or a comment. Hits are enriched below; roughly 7.4% of the tested compounds scored in any of these assays. The call rests on the fitted dose curve; in most records, active means well fitted curve in the direction sought with a large enough effect; inconclusive means small, poorly fitted or top-dose-only effect, or another doubt; inactive means no such curve, though single readings can be large; an effect the other way counts as inactive or inconclusive. Potency means the concentration at half of the fitted maximal effect.

SMILES | NPC1 prom act | ELG1 genotoxic | Rab9 promoter act | SMN2 splice up | FLuc counter
CC(=O)N1N=C(c2ccc(Cl)cc2)OC1c1ccc(C(C)C)cc1 (configuration not stated) | 23.8% | ? | 28.7% | 19.1% | 12µM*
Cc1ccc2c(c1)sc1nc(=O)n(-c3cccc(Cl)c3)c(=O)n12 | 1.58µM* | ? | 1.58µM* | 11.2µM*! | 5.8%
O=C(Nc1ccc(F)cc1)C1CCCCC1 | 2.8% | 1.5% | 18.1% | -12.2% | -3.6%
COc1ccc(Nc2nccc3c2nnn3C)cc1 | 1.26µM* | 5.8µM* | 2.24µM* | ? | 10.7µM*
C[N+](C)(N)Cc1csc(-c2ccc(Cl)cc2)n1 | . | . | . | -6.3%[9.22 µM] | .
Cn1c(COc2ccccc2)nc2ccccc21 | 3.98µM* | ? | ? | . | 15.1µM*
COc1ccc2c(c1)OC/C(=C/c1ccc(OC)c(OC)c1)C2=O | . | . | . | -103.0% | .
Cc1nnc(SCc2cccc(CSc3nnc(C)s3)c2)s1 | ? | ? | ? | 8.9% | ?
O=C(Cc1ccc(Cl)c(Cl)c1)OCC(=O)c1ccc[nH]1 | -5.8% | -1.2% | 3.3% | -12.6% | -13.2%
CCOC(=O)Cc1csc(NC(=O)c2c(-c3c(Cl)cccc3Cl)noc2C)n1 | -6.2% | -1.0% | -2.9% | 3.9% | 3.7%
COc1ccc(C(=O)n2nnc3ccccc32)cc1OC | -1.2% | 1.2% | -4.8% | -2.6% | ?
COC(=O)c1ccc(C(NC(=O)OCc2ccccc2)/C(=C/[C@@H](C)C(=O)NCc2nc3ccccc3s2)c2cccnc2)cc1 (some centres not stated) | . | . | . | 3.9% | .
COc1ccc(S(=O)(=O)NCCc2sc(-c3cccnc3)nc2C)cc1OC | . | . | . | . | 0.5%
Cn1ccnc1SCC(=O)Nc1cccc(C(F)(F)F)c1 | 11.8% | 9.2% | 14.5% | -7.7% | 2.2%[2.3 µM]
O=C(Nc1ccc(-c2csnn2)cc1)C(Cl)(Cl)Cl | 4.2% | 0.2% | 0.2% | . | -19.1%
Brc1ccccc1-n1nnc(-c2cccnc2)n1 | ? | 10.1% | ? | . | 16.9µM*
COc1ccc(-c2nnc(N(C)C(=O)C3CCCO3)s2)cc1 (configuration not stated) | 2.51µM* | ? | 2µM* | 11.2µM* | 13.5µM*
Cc1ccc2oc(=O)c3cc(C(=O)N4CCN(c5ccccc5F)CC4)sc3c2c1 | . | . | . | -4.0% | -4.7%
COc1ccc2cc(-c3cc(C(=O)OCC(=O)NC4CCS(=O)(=O)C4)c4ccccc4n3)ccc2c1 (configuration not stated) | 0.631µM* | ? | 0.501µM* | 1.12µM* | 0.477µM*
CCOC(=O)c1csc(COc2ccc(OC)cc2)n1 | 0.447µM* | 9.3% | 0.447µM* | . | ?
CCn1c(-c2cc(-c3ccc(C)c(C)c3)nc3ccccc23)n[nH]c1=S | -1.6% | 8.9% | 2.6% | . | 3.01µM*
NC(=O)c1ccccc1N/C=C/C(=O)c1cccs1 | 1.78µM* | 2.06µM* | 0.891µM* | 7.08µM* | 2.69µM*
CC(=O)c1ccc(NC(=O)c2noc3c2CCC3)cc1 | 0.794µM* | -8.9% | ? | ? | 12µM*
Cc1cccc(-c2ccc(C=Nc3c(C)n(C)n(-c4ccccc4)c3=O)o2)c1 | 6.8% | 0.0% | 8.7% | -7.9% | 23.9µM*
CCC(=O)Nc1cc(-c2cc3ccccc3oc2=O)ccc1OC | ? | ? | 0.794µM* | 1.12µM* | -2.8%
SMILES | NPC1 prom act | ELG1 genotoxic | Rab9 promoter act | SMN2 splice up | FLuc counter
Nc1ccc2nc(CCCCc3nc4ccccc4[nH]3)[nH]c2c1 | -10.1% | -2.9% | 0.2% | . | 4.4%
CC(=O)Nc1ccc(Nc2cc(C)nc3c(-c4ccc(Cl)cc4)c(C)nn23)cc1 | -7.1% | 0.0% | -6.0% | -28.7% | 0.0%
Cc1ccc2oc(C(=O)Nc3nonc3C)c(C)c2c1 | ? | ? | 3.16µM* | . | 7.57µM*
O=C(N/N=C/c1ccco1)c1cc(C2CC2)nc2ccccc12 | -2.5% | 0.1% | -0.3% | -5.1% | -1.7%
CCc1ccc(/C=N\NC(=O)c2ccc(Br)o2)s1 | 3.55µM* | ? | 2.82µM* | 11.2µM* | 10.7µM*
Cc1c(CC(=O)NCCC(=O)O)c(=O)oc2cc3oc4c(c3cc12)CCCC4 | 3.5% | -17.2% | -1.1% | . | 16.9µM*
CCOC(=O)c1ccc(-n2c(C)ccc2C)cc1 | -1.8% | 12.1% | -2.0% | 20.1% | -10.9%
